Growth data for 15 compounds are collected here from PubChem BioAssay (NCI).

What all share (assay): NCI-60 one-dose screen, 48 h (100 = growth as untreated, 0 = no growth, -100 = all killed)
Common to all, as to conditions: 10 µM unless noted

For test [1], the system named is T-47D breast.
The subject of test [2] is BT-549 breast.
The test system of test [3] is MDA-MB-435 melanoma.
The test system of test [4] is SW-620 colon.
In test [5] the test system is MCF7 breast.
In test [6] the test system is HCT-116 colon.
Test [7] concerns HCC-2998 colon.
In test [8] the test system is KM12 colon.

The panel holds about 83,000 compounds, 20% with a hit somewhere; the sample as a whole holds those more often.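 The endpoint reported here, percent growth, reads 100 for growth as untreated, 0 for no net growth and -100 for all cells dead.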 A number with no mark means an inactive call. Calls of active or inactive are those of the source. How the source made its calls: active means growth percent below 10; inactive means the rest.

With `COc1ccc(/C=C2\c3cc(OC)c(OC)c(OC)c3CC[C@@H]2O)cc1F`, the growth was 43.6% in test [1]; 23% in test [2]; -35.6% (active) in test [3]; 28% in test [4]; 18.4% in test [5]; 8.9% (active) in test [6]. Also, the growth is 35.7% in test [7] and 22.9% in test [8].

With `COC(=O)c1c2c(c(C)[n+]([O-])c1C)C(=O)C(NCc1ccccc1)=CC2=O`, the growth in test [1] is 5.63% (active); in test [2] it was 71.5%; in test [3], -61.4% (active); in test [4], 9.9% (active); in test [5], -33.9% (active); in test [6] it was 7.3% (active). The growth in test [7] was 16.9%; in test [8], 26.4%.

Consider `O=C1/C(=C/c2cccc(Br)c2)COc2ccc(O)cc21`, for which the growth in test [1] was 19.6%; in test [2] it was 47.7%; in test [3], 25.1%; in test [4], -21.2% (active); in test [5] it was 6.98% (active); in test [6], 6.67% (active). Besides, the results for the growth in test [7] and in test [8] were 86.2% and 28%, respectively.

With `COc1ccc(C(=O)C/C(=C\c2ccc(O)c(OC)c2)C(=O)NN)cc1`, the growth was 66.9% in test [1]; 63.7% in test [2]; 9.68% (active) in test [3]; 84.1% in test [4]; 47.9% in test [5]; 72.2% in test [6]. For the same compound, the figures for the growth in test [7] and in test [8] were 104% and 73.2%, respectively.

With `CCCCCc1ccc(S(=O)(=O)Nc2cc(-c3csc(NC(C)=O)n3)ccc2N2CCN(C)CC2)cc1`, the growth in test [1] is 58.8%; in test [2] it was 63.9%; in test [3], -45.4% (active); in test [4], -25.9% (active); in test [5], 9.36% (active); in test [6], 3.98% (active). Besides, the growth in test [7] was -26.9% (active); in test [8] it was 74.1%.

As to `CN1CC(c2ccc(Br)cc2)C(C(=O)c2ccc(Br)cc2)C12C(=O)Nc1ccccc12` (stereo not given), the growth is 49.5% in test [1]; 100% in test [2]; 78.9% in test [3]; 72% in test [4]; 62.4% in test [5]; 39.7% in test [6]. Moreover, the growth in test [7] is 84.5%; in test [8], 75%.

On to `Cc1ccc2cnc(N)c(C#Cc3cc(C(=O)Nc4ccc(CN5CCN(C)CC5)c(C(F)(F)F)c4)cnc3C)c2c1`, for which the growth in test [1] was 66.8%; in test [2], 16.5%; in test [3], -69.3% (active); in test [4] it was -77.3% (active); in test [5], -50.8% (active); in test [6] it was -83.9% (active). Further, the growth was 54% in test [7] and 0.561% (active) in test [8].

In the case of `C=C1C(=O)O[C@H]2[C@H]1CC/C(COC(=O)C(=O)c1c[nH]c3ccc(Cl)cc13)=C\CC[C@@]1(C)O[C@@H]21`, the growth in test [1] was -44.9% (active); in test [2] it was -87.2% (active); in test [3], -96.4% (active); in test [4] it was -75.5% (active); in test [5], -32.5% (active); in test [6], -99.6% (active). For the same compound, the growth in test [7] was -75.9% (active); in test [8], -72.8% (active).

For `Cc1nc2sc(C(=O)Nc3ccccn3)c(N)c2cc1C(C)O` (stereo not given), the growth is 73.1% in test [1]; 85.1% in test [2]; -31.6% (active) in test [3]; 48.8% in test [4]; 29.6% in test [5]; 48.1% in test [6]. Further, the growth is 74.8% in test [7] and 37.5% in test [8].

Consider `N=C(N)c1ccc(-c2ccc(-c3cc(Cl)cc(Cl)c3)s2)s1`, for which the growth is -50% (active) in test [1]; 87.8% in test [2]; -69.7% (active) in test [3]; -39.8% (active) in test [4]; -64.2% (active) in test [5]; -52.5% (active) in test [6]. Besides, the growth in test [7] was -59.9% (active); in test [8], -58.6% (active).

On to `Cn1cc(-c2csc(-c3cn(CCCN4CCOCC4)c4ccc(F)cc34)n2)c2cccnc21`, for which the growth was 41.1% in test [1]; 71.6% in test [2]; 65.3% in test [3]; 61% in test [4]; 34.1% in test [5]; 72.3% in test [6]. The growth in test [7] was 65.4%; in test [8] it was 34.3%.

As to `Cc1cccc(N2C(=O)/C(=C/C(Cl)=C/c3ccc([N+](=O)[O-])cc3)SC2=S)c1C`, the growth is 5.42% (active) in test [1]; 3.15% (active) in test [2]; 10.4% in test [3]; 0.401% (active) in test [4]; 15.2% in test [5]; -38.8% (active) in test [6]. The growth in test [7] was 42%; in test [8], 19.3%.

With `COc1ccc2cc(-c3nc4ccc(C)cn4c3NCc3ccco3)c(=O)[nH]c2c1`, the growth in test [1] was 47.1%; in test [2] it was 66.1%; in test [3] it was 86.8%; in test [4], 87.1%; in test [5], 74.1%; in test [6] it was 57.5%. Besides, the growth in test [7] is 95.6%; in test [8] it was 77.7%.

On to `Cc1cc(=O)oc2cc(Oc3nc(Br)cn4c(Br)cnc34)ccc12`, for which the growth in test [1] was 53.7%; in test [2], 92.2%; in test [3], 87.2%; in test [4], 116%; in test [5] it was 22.2%; in test [6] it was 55.5%. Further, the growth in test [7] was 105%; in test [8] it was 78.9%.

`O=C(O)c1cn(C2CC2)c2cc(N3CCN(C(=O)N/N=C/c4cccc5ccccc45)CC3)c(F)cc2c1=O`: the growth in test [1] was 89.9%; in test [2], 6.18% (active); in test [3], 104%; in test [4], 109%; in test [5] it was 98.2%; in test [6], 14.8%. Further, the figures for the growth in test [7] and in test [8] were 107% and 101%, respectively.
